Test results: PubChem BioAssay (NCATS)
Inconclusive results are not listed. Activity calls are given as the source filed them. Unless noted, calls come from the whole dose curve.

Assays:
[1] = Cell Viability - BJ (AID 421); settings: BJ fibroblast viability, qHTS;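 note: potency is the fitted concentration of half-maximal effect; cells exposed to compound for 40 hours at 37 °C before readout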
In short: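 Cytotoxicity in human BJ foreskin fibroblasts is scored as loss of cellular ATP after a 40-hour exposure, measured by luciferase luminescence. Controls are DMSO and 100 uM tamoxifen.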

[2] = Cell Viability - Jurkat (AID 426;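 active = dose-dependent loss of cell ATP signal giving a full or clear fitted curve, ranked by lower potency value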;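 note: potency is the fitted concentration of half-maximal effect; cells exposed to compound for 40 hours at 37 °C before ATP read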); settings: qHTS
In short: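 qHTS, 1536-well; Jurkat E6-1, 5000 cells/well, complete medium; cpd 40 hr, 37 °C; CellTiter-Glo 20 min RT; luminescence. AC50 by Hill fit.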

[3] = Cell Viability - Hek293 (AID 427;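 active = compounds whose dose-response curve shows a full or clear partial loss of cell viability, called from curve shape rather than a numeric limit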;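 note: potency is the fitted concentration of half-maximal effect; cells exposed to compound for 40 hours at 37 °C before reading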); settings: qHTS
In short: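 qHTS, human embryonic kidney (adenovirus-transformed) cells; 40 hr cpd, 37 °C; CellTiter-Glo ATP luminescence. Norm: DMSO = 0, 100 uM tamoxifen = 100% inhibition. Hill-fit AC50.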

[4] = Cell Viability - HepG2 (AID 433); settings: qHTS;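 note: potency is the fitted concentration of half-maximal effect; cells exposed to compound for 40 hours; potency for ATP loss meaning cytotoxicity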
In short: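 Cytotoxicity read as ATP loss (CellTiter-Glo luminescence) after 40 hr compound exposure of HepG2, 1500 cells/well, 37 °C. AC50 by Hill equation; 0% set by DMSO, 100% inhibition by 100 uM tamoxifen.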

[5] = Cell Viability - MRC5 (AID 434); settings: MRC5 lung fibroblast viability, qHTS;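 note: potency is the fitted concentration of half-maximal effect; cells exposed to compound for 40 hours at 37 °C; potency reflects cytotoxicity seen as loss of intracellular ATP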
In short: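 MRC5 normal human lung fibroblasts (1500/well) were treated with compounds for 40 hr at 37 °C in complete medium, and viable cells were measured as intracellular ATP by CellTiter-Glo luminescence. AC50 came from Hill fits, normalized to DMSO and 100 uM tamoxifen.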

[6] = qHTS assay for environmental chemicals that activate the Aryl hydrocarbon Receptor (AhR) signaling pathway (AID 651777; active = well fitted curve in the direction sought with a large enough effect; an effect the other way counts as inactive or inconclusive; note: % of control where 0% means no effect; nearly all actives have a fitted effect of over 15% in size); settings: 1A2-DRE human hepatoma cells, luciferase, 24 h; activation: stronger effect = higher value
In short: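 Human hepatoma 1A2-DRE cells, stably carrying a dioxin response element and CYP1A2 promoter driving luciferase, were exposed to compounds for 24 hr at 37 C and 5% CO2. Luciferase signal was then read after 30 min One-Glo at room temperature.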

[7] = qHTS assay for small molecule agonists of the antioxidant response element (ARE) signaling pathway measured by Nrf2-dependant transcriptional activity (AID 720636; active = well fitted curve in the direction sought with a large enough effect in the repeat runs; an effect the other way counts as inactive or inconclusive; note: % of control where 0% means no effect)
In short: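 ARE-luc HepG2 cells carrying an Nrf2-responsive luciferase reporter were plated in medium with 1% dialyzed FBS, left 6 hr at 37 C to attach, then exposed to compound for 16 hr. Luciferase luminescence was read after ONE-Glo addition.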

[8] = qHTS assay for small molecule agonists of the antioxidant response element (ARE) signaling pathway measured by Nrf2-dependant transcriptional activity - cell viability counter screen (AID 720653; active = well fitted curve in the direction sought with a large enough effect in the repeat runs; an effect the other way counts as inactive or inconclusive; note: % is set by controls: 0 for no effect and ±100 for the full control effect); settings: ARE-bla HepG2 viability, CellTiter-Glo ATP luminescence, 16 h; max response: stronger effect = lower value
In short: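 ARE-bla HepG2 cells (2,000/well) rested 5 hrs at 37C/5% CO2, then exposed to compounds in DMSO for 16 hrs. Viability was read in the same wells as intracellular ATP by luminescence, 30 min at room temperature after reagent addition.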

Cc1ccc2ccccc2c1C
inactive: Potency [1] > 92 µM | Potency [2] > 92 µM | Potency [3] > 92 µM | Potency [4] > 92 µM | Potency [5] > 92 µM | activation [6] 1.49% | Potency [7] | max response [8] 9.36%
